Among all 53,000 sequences or so, about 3,700 (7%) were called active. The sample as a whole holds a higher share of actives than the screen did. A number with no mark means an inactive call.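 Rule for the calls: active = gene knockdowns whose robust z-score for IL-1 alpha signal is at least 2 or at most -2, so actives lie on both sides; inactive = the rest.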
Assay: Components of the Cytosolic LPS Sensing Pathway: Gene Identification via Genome-wide siRNA Screen
Details: RAW264.7 macrophages, IL-1a HTRF, actives lie on both sides, screened at 100 nM (by protocol), cells primed 5 h with Pam3CSK4 first
Description: Non-canonical inflammasome activation by cytosolic LPS is a critical component of the host response to Gram-negative bacterial infection, however we lack a comprehensive understanding of the cellular processes that control this pathway. Here we describe a genome-wide siRNA screen to identify genes regulating the mouse macrophage IL-1 alpha response to cytosolic LPS.
RAW264.7 cells were maintained in complete DMEM media, comprising DMEM with 4.5 g/L glucose, 10% FBS (Gemini Bio-Products, West Sacramento, CA), 2 mM Glutamine (Lonza) and 20 mM HEPES (Lonza), hereafter complete DMEM.
The RNAi screen was conducted in 384-well format using the Ambion Silencer Mouse Genome siRNA Library (#4391425), which consists of three unique, nonoverlapping, nonpooled siRNAs for each of 17,000 gene targets. siRNA reagents ([…]) were stamped into 384-well white flat-bottom microplates (Corning, 3570) using a Velocity11 VPrep liquid handling system (Agilent) integrated into a BioCel robotic platform (Agilent) in columns 1-22, leaving columns 23-24 empty for negative (Ambion, Negative control #1) and positive (mouse Casp4) controls, respectively. The median value of each plate's negative control column was used to normalize sample wells, and the positive control was used to assess transfection efficiency and assay performance.
Lipofectamine RNAiMAX Transfection Reagent ([…]; Invitrogen) was added in […] serum-free, antibiotic-free media to plate wells using a Thermo Scientific Matrix WellMate and Microplate Stacker. Plates were incubated for 45 min at room temperature to allow for the sufficient formation of siRNA-lipid complexes. Cells were seeded at a density of 1x10^4 cells per well in 20 microL media containing 20% (vol/vol) FBS without antibiotics. The final concentration of siRNA in each well was 100 nM. Cells were cultured for 48h at 37 degrees C in 5% CO2 before addition of […] of TLR ligand Pam3CSK4 for 5 hours. The medium was then removed, replaced with […] growth media and cell were transfected with […] of LipidA and TransIT-TKO (Mirus) for 24 hour. At the end of the LipidA treatment, […] of supernatant was transferred to a 384 Greiner Bio-one non-binding low volume plate and […] of IL-1a HTRF reagent (Cisbio, 62MIL1APEH) was added and incubated at room temperature overnight. The plates were read on an EnVision plate reader (PerkinElmer). Cell viability was measured by adding 20ul Cell Titer Glo to the original plate and running a luminescence read on the EnVision. The quantified IL-1a signal for each siRNA gene-targeted well was divided by the median of the negative control wells and multiplied by 100 to achieve a negative control normalized value for each well/siRNA. This normalized value was then used to generate a robust z-score by first taking the log of each value and then by subtracting the median and dividing by the […].

Row | Sequence | z-score
1 | GCUCUAUAUCCAGGAAACUTT against Krtap6-2 | 0.0521
2 | GGUCCAAGCCUUUUCUAGATT against Glmp | 0.305
3 | GGACUGUGAUCAGGUUUGUTT against Elk3 | 0.695
4 | CGUGGAGAGAUCAAUCCCGTT against Adad1 | -2.01 (active)
5 | CCCAUCAAUGCUGUUAAUUTT against Entpd5 | 0.128
6 | GCAACAAUAUUGCUCUAGATT against Galntl6 | -0.452
7 | GGUGCAAUCAGCUUUCCACTT against Olfr1336 | 2.26 (active)
8 | GCUUCCAAGAUGGAACUACTT against Psmb10 | 0.657
9 | CCAGAUGCAGUCACAAGUCTT against Klf4 | 0.843
10 | GGUCAUUUUGGGAUAUCAGTT against Lman1 | -1.19
11 | GGAUGGCAUGUCCUUCCAATT against Elf3 | 2.85 (active)
12 | CCAGAAGUGAUCGCCUCUUTT against Zfp300 | 1.16
13 | GGUUGUUUUGGAAUUGAUATT against Smu1 | -2.82 (active)
14 | GGACCAGCCAUACCUGUGATT against Ndufa7 | -1.93
15 | GGACCCAGCUCCUGUACAUTT against Ypel3 | 2.31 (active)
16 | GCAGGAUGUGACAGAUACATT against Pdcd2 | 0.185
17 | GGAAUAUGUCACCAACAAGTT against Akap8l | -0.896
18 | GGACCAUGAGACGAUGGGATT against Dysf | 0.167
19 | GGUCUGCUGUUGAUCGUUCTT against Sct | 1.72
20 | GGAACAGUCGGCCAUUUAATT against Tmem98 | -0.553
21 | GGGAGCAACUGUGUCAAAUTT against Tspan10 | 1.06
22 | GGGAGAGAGUUGGCUCUGATT against Prg3 | -0.184
23 | GGGAACCGCUUAUAUGUCCTT against Tbx21 | -0.195

Row | Sequence | z-score
24 | GCUUUGAUGUCGAUGGGCUTT against Arg1 | -2.01 (active)
25 | GGAACCAAUCAGUUGGUUATT against Taf7 | 0.395
26 | GGUCUUCCAGAACAAUUACTT against Prtn3 | 0.439
27 | GGUGAUCAUGCUAACCUUUTT against Pcolce | 0.436
28 | CCAGAAGAGUACUGUUUUATT against Tpm4 | 2.17 (active)
29 | GGGACUUCAGACAGUUAUCTT against Ess2 | 1.69
30 | GGGAAGGCUGAAUGACUGCTT against Vamp5 | 0.257
31 | GGCCCAGUGACUAUGGAAUTT against Mpnd | -2.68 (active)
32 | GGAAAGGCUGUUUCCUACCTT against Atox1 | 1.05
33 | CCCAGUACAGCCUUGUGGUTT against Med25 | -2.02 (active)
34 | GGAAGACAAAGUCUGGGUGTT against Hpx | -0.915
35 | GGGCAAGAACAACUCACUUTT against 4933404G15Rik | -2.93 (active)
36 | CCUUCAAUCUUUCUUUCUGTT against Olfr1465 | -0.635
37 | GGAAGGGCAAGUUAUGAAATT against Fgf14 | 0.0843
38 | UGAGUUGUUUCCAGCUAAATT against Uts2b | -0.506
39 | GGUUUGAAUGAAUUCAAGGTT against 6030452D12Rik | 0.785
40 | CCCAGGGUACCUCACAUCUTT against Nrp1 | -0.595
41 | GGAAUGAUAGAAAAUGGACTT against Gvin1 | -2.16 (active)
42 | GGGUAAGAGUUACAGAAUATT against Serpinb8 | -0.0947
43 | GGCAUUAUCGUGGUUGGCATT against Ntpcr | -1.97
44 | GGAAGAUGAACAUCAAACATT against Dglucy | 0.855
45 | GGGCUCUUGUGUUAAGGCATT against Krt27 | -0.119
46 | CGACCAGAUGAACUGGUGUTT against Smg9 | 0.929

Row | Sequence | z-score
47 | GGCAUUUAAAUCUGUGUGUTT against Slc39a6 | -0.471
48 | GGCUUUUGUCAAGCAGCACTT against Ins2 | -0.628
49 | GGAGGAAGCUGAACUCUGGTT against Ehmt2 | -0.655
50 | GCGAUGGUAUGUUGAAGGATT against 4930432E11Rik | 0.639
51 | GCUCUGAUGGUCUACUGCUTT against Rgs3 | -0.347
52 | GGAGCUGUUUCCAGUUCAGTT against Tomm40 | -1.12
53 | GGCACGUUAUGAAGACCAGTT against Ttc6 | 1.49
54 | GGUUUUAGAAUUCUGGACGTT against Plppr2 | 0.243
55 | GGCCAAAGGCAUCAGGCAUTT against Gsto2 | -1.7
56 | GGCAGAGCCAGGAUGUCUUTT against Msmb | -1.2
57 | GCGGUUUCUUACCAAUAACTT against Cyp1a2 | 0.984
58 | GGUGCUGCUAGUGAACAAGTT against E2f4 | 5.64 (active)
59 | GGUUAUAUAAGCAUCAAGGTT against Adamts18 | -0.621
60 | GCCCUUAUUAAACCAUUUGTT against Usp9x | -0.641
61 | CCAUACAAGAGUGACAGUUTT against Olfr810 | -0.736
62 | GGAGCUGGACAAGUUCAUGTT against Clrn1 | -0.994
63 | GGACAGGUGUCGAUCAAACTT against Zfp280c | 0.0987
64 | GGUGGCCAUCAAGAAGAUATT against Mapk7 | -0.749
65 | GCUAUCCUCAAUUGCACACTT against Atxn3 | 1.49
66 | GGGCUGUUUGUAGCAGAUUTT against Olfr1279 | -1.12
67 | GCCAUUUUAGAGCAGAUCCTT against Rundc3a | -2.33 (active)
68 | GGCUUAUUAUCAGGAAAUGTT against Plcz1 | -1.32
69 | GGAUCUCUUUUUUCACAUGTT against Kcne2 | 0.605

From PubChem BioAssay AID1508600 (Functional Genomics Laboratory (NCATS/FGL), 2020)
